3CLpro inhibitor = SARS-CoV 3CLpro protease inhibition | P0C6X7 | recombinant SARS-CoV 3CLpro, quenched FRET peptide cleavage | inhibition, % at 6 µM | actives 0.14% (n = 290,000); in the data active = inhibition above about 12%
BJeLR lethal = BJeLR cell viability loss; AID 1554; BJeLR (HRASV12) viability, CellTiter-Glo ATP luminescence, 48 h; inhibition, % (concentration not given with the values); actives 0.17% (n = 300,000); in the data active = inhibition above about 50%
Y pestis TopoI = Y. pestis Topo-I inhibition via cleavage products; Y. pestis Topo-I cleavage product accumulation, plate reader; activity, % at 10 µM; actives 0.064% (n = 360,000); AID 504884; in the data active = activity above about 50%, passing the limit was not always enough
PfHsp40 rescue = restores yeast growth despite PfHsp40 toxicity; AID 504582; actives 0.68% (n = 340,000); growth rescue, % at 12.5 µM; S. cerevisiae expressing PfHsp40, growth rescue, ATP luminescence; in the data active = growth rescue above about 28%, passing the limit was not always enough;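 note: yeast W303a lacking pdr1 and pdr3 grown in galactose medium; growth measured after three days at 30 °C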
Mtb BioA inh = BioA (M. tuberculosis) enzyme inhibition | inhibition, % at 9.99 µM | AID 602481 | purified M. tuberculosis BioA enzyme, plate reader | actives 0.096% (n = 360,000); in the data active = inhibition above about 40%
MazF activator = activators of E. coli MazEF toxin-antitoxin RNase. actives 0.32% (n = 350,000). activation, % at 20 µM. AID 504720. FAM/BHQ RNA-DNA oligo cleavage fluorescence, 5 h. P0AE70; in the data active = activation above about 50%
Target sequence (P0AE70 whole entry, looked up): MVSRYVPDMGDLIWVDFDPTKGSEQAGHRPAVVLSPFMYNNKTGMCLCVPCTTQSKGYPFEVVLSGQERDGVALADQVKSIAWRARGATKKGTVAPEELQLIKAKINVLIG
Numbers without * were called inactive; · = no result shown; + = active, no number. Sampled rows, rich in hits. Any-hit rate of the full collection: about 1.1%.

SMILES	3CLpro inhibitor	BJeLR lethal	Y pestis TopoI	PfHsp40 rescue	Mtb BioA inh	MazF activator
O=C1NC(=O)N(c2ccccc2)C(=O)/C1=C\C=C\c1ccccc1	3	38	0	1	1	-10
CO[C@H]1CN(C)C(=O)c2ccc(NC(C)=O)cc2OC[C@@H](C)N(C(=O)c2ccncc2)C[C@H]1C	·	·	·	·	3	·
Cc1ccc(C=NNc2ccc([N+](=O)[O-])cn2)cc1	·	·	-9	36*	·	16
C/C=C(\C)C(=O)Nc1cccc(C2=NOC3(C2)C[C@@H](C(N)=O)N(C(=O)c2ccccc2C(=O)c2ccccc2)C3)c1 (stereo partly drawn)	·	-14	1	51*	0	2
COc1ccccc1NS(=O)(=O)c1cc(NC(=O)Nc2ccccc2)ccc1N1CCCCC1	4	·	-9	46*	0	30
C[C@H]1CN([C@@H](C)CO)S(=O)(=O)c2ccc(C3=CCCC3)cc2O[C@H]1CN(C)S(=O)(=O)c1cn(C)cn1	·	·	·	·	3	·
Cc1noc(C)c1S(=O)(=O)N(C)C[C@H]1OCCCC[C@H](C)Oc2ccc(NS(=O)(=O)c3ccc(F)cc3)cc2C(=O)N([C@H](C)CO)C[C@@H]1C	·	·	·	·	0	·
C[C@H]1CN([C@@H](C)CO)C(=O)c2cc(Br)cnc2O[C@H]1CN(C)S(=O)(=O)c1ccccc1	·	·	·	·	1	·
CCCNC(=O)c1ccc2c(=O)c(O)c(-c3cccc(Br)c3)[nH]c2c1	·	5	-7	182*	-1	-2
O=c1oc2ccc3ccccc3c2cc1-c1nc2ccccc2o1	6	3	-4	0	-3	329*
COCC(=O)Nc1ccc2c(c1)C(=O)N(C)C[C@@H](OC)[C@H](C)CN(C(=O)CC1CC1)[C@@H](C)CO2	·	·	·	·	-1	·
Cc1nc(SCc2ccc(F)cc2)n[nH]1	2	-29	2	-1	0	4
Clc1ccc(-c2nnc3sc(-c4ccc(Br)o4)nn23)cc1	-2	·	30	0	·	+
CCCCCCCCN1[C@@H](CC(C)=O)c2cc(C(F)(F)F)ccc2S1(=O)=O	·	3	66*	3	1	-4
CC(=O)c1sc2nc(-c3cccs3)cc(C(F)(F)F)c2c1N	2	2	1	6	-1	242*
COc1ccc2oc(C(=O)OCC(=O)c3ccc4c(c3)OCCO4)c(C)c2c1	4	0	-1	72*	-2	-1
C[C@@H]1CN([C@H](C)CO)C(=O)c2cc(NC(=O)c3ccncc3)ccc2O[C@@H]1CN(C)C(=O)Nc1ccc2c(c1)OCO2	·	·	·	·	0	·
COc1ccc(C(CNC(=O)C2CCN(S(=O)(=O)c3ccc(F)cc3)CC2)N(C)C)cc1 (stereo not drawn)	-1	3	9	-2	-2	+
Clc1ccc(COn2c(-c3ccc(Cl)cc3)nc3ccccc32)cc1	2	-5	27	1	-1	-16
C[C@H]1C[C@H]2[C@@H]3CCC4=CC(=O)C=C[C@]4(C)[C@@]3(Cl)[C@@H](O)C[C@]2(C)[C@@]1(O)C(=O)CO	-2	-4	-4	36*	1	8
CCCNC(=O)N1[C@@H](C#N)[C@H](c2ccccc2)[C@@H]1CO	·	·	·	·	-1	·
COc1ccc(CN(C)C[C@H]2Oc3c(NS(=O)(=O)c4cccs4)cccc3C(=O)N([C@H](C)CO)C[C@H]2C)cc1	·	·	·	·	7	·
C[C@@H]1CN([C@H](C)CO)C(=O)Cc2cc(NS(=O)(=O)c3ccc(F)cc3)ccc2O[C@@H]1CN(C)C(=O)Nc1ccc(F)cc1	·	·	·	·	-2	·
CCC(=O)NC(c1ccco1)c1cc(Cl)c2cccnc2c1O (stereo not drawn)	1	-3	2	277*	·	-18
COc1ccc2ccccc2c1/C=N/N1C(=O)CSC1=S	-4	-10	-12	0	·	-38
SMILES	3CLpro inhibitor	BJeLR lethal	Y pestis TopoI	PfHsp40 rescue	Mtb BioA inh	MazF activator
Clc1ccc(C(Cn2ccnc2)OCc2c(Cl)cccc2Cl)c(Cl)c1 (stereo not drawn)	·	·	44	103*	-1	-15
NS(=O)(=O)OCC(Cc1ccccc1)N1C(=O)c2ccccc2C1=O (stereo not drawn)	-3	-3	6	75*	-1	-6
O=C(CCC1CCCC1)Nc1ccc(C(=O)NCc2cccnc2)cc1	4	89*	12	0	·	1
C[C@H]1CN([C@@H](C)CO)S(=O)(=O)c2ccc(C3=CCCC3)cc2O[C@H]1CN(C)C(=O)c1ccccc1	·	·	·	·	-2	·
O=c1[nH]c(=O)n(Cc2ccccc2Cl)c(O)c1C=Nc1ccc(F)cc1	2	2	4	1	-2	53*
COc1cc(NC(=O)CSc2ccc(-c3ccccn3)nn2)cc(OC)c1	2	-10	4	221*	-2	6
O=c1c(C(c2ccc(F)cc2)c2c(O)nc3n(c2=O)CCS3)c(O)nc2n1CCS2	-2	4	3	0	·	289*
CN=C(Nc1ccc(C)c(C)c1)SC1CC(=O)N(c2ccc(OC)cc2)C1=O (stereo not drawn)	7	-6	9	3	·	0
CCCCCCCCCCOC(=O)Cn1c(COc2ccc(Cl)cc2)[n+](C)c2ccccc21	5	-7	3	7	22	-36
